# Data as given in paper PMC7862700, “An all-to-all approach to the identification of sequence-specific readers for epigenetic DNA modifications on cytosine”.
# Legend:
# Test in all cases: DAPPL (digital affinity profiling via proximity ligation, sequencing); 10 mM Tris-HCl pH 7.5, 50 mM NaCl, 1 mM DTT, 4% glycerol, room temperature, 30 min; GST-TFs on glutathione beads, 16-mer random dsDNA library, 0.1% formaldehyde crosslink after washing; high values mean tight binding
# Details in all cases: protein: recombinant; tags: N-terminal GST; dsDNA, one strand shown
# ELK1 = target: T1, ELK1 (Homo sapiens, UniProt P19419 1-428)
# T1 sequence: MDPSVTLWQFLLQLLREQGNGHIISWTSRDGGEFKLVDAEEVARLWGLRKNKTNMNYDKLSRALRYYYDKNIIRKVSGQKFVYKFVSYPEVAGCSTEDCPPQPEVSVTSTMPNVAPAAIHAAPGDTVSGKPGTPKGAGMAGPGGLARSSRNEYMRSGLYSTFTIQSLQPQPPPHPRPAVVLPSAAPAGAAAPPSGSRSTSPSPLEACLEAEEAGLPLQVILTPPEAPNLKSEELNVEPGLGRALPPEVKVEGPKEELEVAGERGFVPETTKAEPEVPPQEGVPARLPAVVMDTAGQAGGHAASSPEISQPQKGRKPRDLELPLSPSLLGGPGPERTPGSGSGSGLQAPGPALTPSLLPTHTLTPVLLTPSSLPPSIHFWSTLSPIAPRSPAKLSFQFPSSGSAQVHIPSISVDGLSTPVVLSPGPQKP
# Outline: (§1)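 Pools were built from human transcription factors expressed in yeast as GST fusions, captured on glutathione beads and DNA-barcoded, along with a tag-only sample. Incubation with 200 nmole of a 16-mer random double-stranded DNA library lasted 30 min at room temperature in Tris/NaCl/DTT/glycerol buffer, and was followed by washing, 0.1% formaldehyde crosslinking, proximity ligation, PCR amplification and Illumina NextSeq500 sequencing. Binding signal is the quotient of each hexamer's read frequency for a factor and its frequency for the tag-only sample.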
# GABPA = target: T2, GABPA (Homo sapiens, UniProt Q06546 1-454)
# T2 sequence: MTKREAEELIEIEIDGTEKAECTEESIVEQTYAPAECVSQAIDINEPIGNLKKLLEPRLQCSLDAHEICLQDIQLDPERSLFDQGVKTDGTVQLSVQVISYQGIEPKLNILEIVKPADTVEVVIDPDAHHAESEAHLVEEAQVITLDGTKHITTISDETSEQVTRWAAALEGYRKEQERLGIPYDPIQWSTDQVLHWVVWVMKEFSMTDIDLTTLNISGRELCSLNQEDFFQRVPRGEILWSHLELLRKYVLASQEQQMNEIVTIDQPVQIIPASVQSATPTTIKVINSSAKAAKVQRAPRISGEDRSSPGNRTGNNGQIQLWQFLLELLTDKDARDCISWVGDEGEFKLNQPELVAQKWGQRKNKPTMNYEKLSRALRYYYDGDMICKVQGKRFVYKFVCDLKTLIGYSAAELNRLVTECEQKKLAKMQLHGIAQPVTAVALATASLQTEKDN
# Outline: as §1
# ERG = target: T3, ERG (Homo sapiens, UniProt P11308 1-479)
# T3 sequence: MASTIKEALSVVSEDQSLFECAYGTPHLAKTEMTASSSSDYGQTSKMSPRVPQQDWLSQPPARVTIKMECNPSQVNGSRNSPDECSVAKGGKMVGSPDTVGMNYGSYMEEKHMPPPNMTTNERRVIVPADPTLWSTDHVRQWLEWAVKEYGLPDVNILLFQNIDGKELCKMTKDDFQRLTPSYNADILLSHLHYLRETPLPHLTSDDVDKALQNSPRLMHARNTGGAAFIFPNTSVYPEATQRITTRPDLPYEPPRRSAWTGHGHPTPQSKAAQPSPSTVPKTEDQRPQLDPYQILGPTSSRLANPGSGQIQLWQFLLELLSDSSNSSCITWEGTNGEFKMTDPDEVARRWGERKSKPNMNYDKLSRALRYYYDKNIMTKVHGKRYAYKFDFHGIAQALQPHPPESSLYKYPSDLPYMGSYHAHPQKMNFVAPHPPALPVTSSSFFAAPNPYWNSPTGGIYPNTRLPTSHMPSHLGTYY
# Outline: as §1
# ELF1 = ELF1 (Homo sapiens, UniProt P32519 1-619)
# Outline: as §1
# EHF = target: T4, EHF (Homo sapiens, UniProt Q9NZC4 1-300)
# T4 sequence: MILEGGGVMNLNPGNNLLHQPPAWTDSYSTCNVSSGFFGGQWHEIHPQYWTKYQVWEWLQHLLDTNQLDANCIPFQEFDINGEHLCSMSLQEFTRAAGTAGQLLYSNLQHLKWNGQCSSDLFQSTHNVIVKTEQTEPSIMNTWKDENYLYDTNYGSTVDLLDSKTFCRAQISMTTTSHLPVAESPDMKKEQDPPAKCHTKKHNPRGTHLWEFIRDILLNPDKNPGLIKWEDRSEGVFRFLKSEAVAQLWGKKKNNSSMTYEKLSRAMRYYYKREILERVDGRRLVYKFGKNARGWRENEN
# Outline: as §1
# SPIB = SPIB (Homo sapiens, UniProt Q01892 1-262)
# Outline: as §1
# FEV = target: T5, FEV (Homo sapiens, UniProt Q99581 1-238)
# T5 sequence: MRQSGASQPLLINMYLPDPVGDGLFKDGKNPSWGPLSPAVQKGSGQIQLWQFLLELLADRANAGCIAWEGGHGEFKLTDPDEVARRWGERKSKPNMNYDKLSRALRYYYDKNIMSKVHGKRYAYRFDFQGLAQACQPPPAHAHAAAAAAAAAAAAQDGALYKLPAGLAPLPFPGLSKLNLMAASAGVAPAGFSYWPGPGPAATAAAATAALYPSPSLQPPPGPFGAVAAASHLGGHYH
# Outline: as §1
# ETV5 = ETV5 (Homo sapiens, UniProt P41161 1-510)
# Outline: as §1
# ELF4 = ELF4 (Homo sapiens, UniProt Q99607 1-663)
# Outline: as §1
# ELK4 = target: T6, ELK4 (Homo sapiens, UniProt P28324-2 1-405)
# T6 sequence: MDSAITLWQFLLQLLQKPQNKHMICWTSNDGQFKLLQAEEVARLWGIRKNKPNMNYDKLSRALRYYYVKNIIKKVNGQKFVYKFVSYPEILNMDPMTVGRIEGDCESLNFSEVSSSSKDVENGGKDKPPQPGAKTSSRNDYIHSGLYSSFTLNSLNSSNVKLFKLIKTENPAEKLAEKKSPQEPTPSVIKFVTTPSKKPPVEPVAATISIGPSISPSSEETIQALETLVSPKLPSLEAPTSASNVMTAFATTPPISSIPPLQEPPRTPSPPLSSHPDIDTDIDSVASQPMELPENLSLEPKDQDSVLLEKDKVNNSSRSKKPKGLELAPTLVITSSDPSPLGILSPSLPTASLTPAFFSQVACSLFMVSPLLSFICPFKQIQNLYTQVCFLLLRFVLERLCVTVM
# Outline: as §1
# ELF4, sequence (Q99607 whole entry): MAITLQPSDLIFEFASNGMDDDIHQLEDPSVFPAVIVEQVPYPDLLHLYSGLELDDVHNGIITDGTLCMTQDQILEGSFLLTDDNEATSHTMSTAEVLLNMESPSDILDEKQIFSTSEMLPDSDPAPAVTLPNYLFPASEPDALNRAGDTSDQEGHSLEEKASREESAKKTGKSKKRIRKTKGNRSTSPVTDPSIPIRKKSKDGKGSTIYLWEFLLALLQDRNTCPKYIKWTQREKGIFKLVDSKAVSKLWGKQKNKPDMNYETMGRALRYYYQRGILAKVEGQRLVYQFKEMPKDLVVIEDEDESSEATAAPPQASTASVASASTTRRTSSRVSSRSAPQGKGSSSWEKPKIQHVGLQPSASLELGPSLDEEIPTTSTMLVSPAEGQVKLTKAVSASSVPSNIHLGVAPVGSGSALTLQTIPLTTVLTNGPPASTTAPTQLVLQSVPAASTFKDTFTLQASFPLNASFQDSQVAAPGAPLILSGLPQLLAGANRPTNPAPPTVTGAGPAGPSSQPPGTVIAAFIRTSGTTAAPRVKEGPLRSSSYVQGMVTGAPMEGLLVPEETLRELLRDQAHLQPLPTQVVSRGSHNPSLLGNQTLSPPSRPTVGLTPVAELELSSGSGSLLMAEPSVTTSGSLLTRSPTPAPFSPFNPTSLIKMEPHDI
# ELF1, sequence (P32519 whole entry): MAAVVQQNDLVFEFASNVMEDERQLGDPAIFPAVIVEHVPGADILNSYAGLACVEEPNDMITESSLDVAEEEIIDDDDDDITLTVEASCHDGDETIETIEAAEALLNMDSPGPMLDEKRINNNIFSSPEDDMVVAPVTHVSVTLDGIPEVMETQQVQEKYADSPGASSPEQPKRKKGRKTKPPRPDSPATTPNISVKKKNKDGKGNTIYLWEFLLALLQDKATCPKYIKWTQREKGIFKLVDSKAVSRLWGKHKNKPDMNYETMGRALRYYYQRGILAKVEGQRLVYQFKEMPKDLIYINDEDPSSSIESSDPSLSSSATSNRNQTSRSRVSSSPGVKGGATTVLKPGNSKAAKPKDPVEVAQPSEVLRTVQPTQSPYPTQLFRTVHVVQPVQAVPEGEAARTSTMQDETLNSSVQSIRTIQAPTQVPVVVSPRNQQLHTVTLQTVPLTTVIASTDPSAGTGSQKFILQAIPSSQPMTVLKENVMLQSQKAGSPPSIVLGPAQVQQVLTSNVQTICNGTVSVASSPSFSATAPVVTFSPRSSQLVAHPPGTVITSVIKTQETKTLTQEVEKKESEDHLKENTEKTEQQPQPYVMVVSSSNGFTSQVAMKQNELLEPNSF
# ETV5, sequence (P41161 whole entry): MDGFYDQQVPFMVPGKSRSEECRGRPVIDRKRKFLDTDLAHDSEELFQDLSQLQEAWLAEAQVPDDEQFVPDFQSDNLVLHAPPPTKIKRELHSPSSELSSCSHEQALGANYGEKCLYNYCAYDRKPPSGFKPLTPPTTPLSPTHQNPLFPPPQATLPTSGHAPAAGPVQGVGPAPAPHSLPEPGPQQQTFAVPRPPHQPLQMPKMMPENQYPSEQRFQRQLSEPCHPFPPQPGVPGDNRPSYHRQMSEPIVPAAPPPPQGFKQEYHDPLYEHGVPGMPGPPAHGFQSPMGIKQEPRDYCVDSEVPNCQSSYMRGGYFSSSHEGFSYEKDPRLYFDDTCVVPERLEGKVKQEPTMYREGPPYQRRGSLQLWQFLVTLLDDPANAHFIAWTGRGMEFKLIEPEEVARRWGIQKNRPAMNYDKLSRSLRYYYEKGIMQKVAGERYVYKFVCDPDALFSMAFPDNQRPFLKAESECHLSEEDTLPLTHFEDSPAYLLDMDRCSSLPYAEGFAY
# SPIB, sequence (Q01892 whole entry): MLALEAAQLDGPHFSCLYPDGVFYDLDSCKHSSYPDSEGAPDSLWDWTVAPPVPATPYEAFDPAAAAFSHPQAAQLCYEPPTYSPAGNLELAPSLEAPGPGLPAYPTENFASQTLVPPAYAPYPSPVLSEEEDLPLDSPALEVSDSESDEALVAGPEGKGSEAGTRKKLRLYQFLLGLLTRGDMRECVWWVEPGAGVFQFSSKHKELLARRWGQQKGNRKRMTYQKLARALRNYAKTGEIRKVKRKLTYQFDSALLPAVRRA
sequence,measurement,setting,value
CATGCA,binding signal,ELK1,"1.08 fold enrichment (6-mer frequency, TF over GST control)"
same,binding signal,GABPA,"1.16 fold enrichment (6-mer frequency, TF over GST control)"
same,binding signal,ERG,"1.04 fold enrichment (6-mer frequency, TF over GST control)"
same,binding signal,ELF1,"1.1 fold enrichment (6-mer frequency, TF over GST control)"
same,binding signal,EHF,"1.12 fold enrichment (6-mer frequency, TF over GST control)"
same,binding signal,SPIB,"1.07 fold enrichment (6-mer frequency, TF over GST control)"
same,binding signal,FEV,"1.1 fold enrichment (6-mer frequency, TF over GST control)"
same,binding signal,ETV5,"1.1 fold enrichment (6-mer frequency, TF over GST control)"
same,binding signal,ELF4,"1.11 fold enrichment (6-mer frequency, TF over GST control)"
same,binding signal,ELK4,"1.05 fold enrichment (6-mer frequency, TF over GST control)"
